Source: PubChem BioAssay AID1159580 (chemical genetic matrix, 2015)
In all, about 5,500 compounds went through this assay and about 2,000 (36%) were called active. Inconclusive results (about 18%) are left out. Cut-off read from the data, not from the text of the source: active = normalized growth mostly below about 0.91 (no sharp cut-off); inconclusive = no clear call, values can overlap the other calls; inactive = mostly above about 0.92. The list shows a part of the results.

Assay: chemical genetic growth profiling, strain panel (AID 1159580);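 note: tested at 20 µM; growth read once vehicle control cultures reached saturation at 30 °C; 1 = growth at the plate median or of vehicle wells; lower values mean less growth of the strain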
Conditions: growth OD

Measured: normalized growth

COc1ccc(C2CC(=O)c3ccc(OC)cc3O2)cc1 (centres undefined)
active: S. cerevisiae deletion strains, locus YKR001C, strain vps1, stronger effect = lower value 0.876 | S. cerevisiae deletion strains, locus YLR113W, strain HOG1, stronger effect = lower value 0.851 | S. cerevisiae deletion strains, locus YLR221C, strain rsa3, stronger effect = lower value 0.899 | S. cerevisiae deletion strains, locus YLR258W, strain gsy2, stronger effect = lower value 0.91 | S. cerevisiae deletion strains, locus YLR268W, strain sec22, stronger effect = lower value 0.832 | S. cerevisiae deletion strains, locus YLR320W, strain mms22, stronger effect = lower value 0.742 | S. cerevisiae deletion strains, locus YLR330W, strain CHS5, stronger effect = lower value 0.844 | S. cerevisiae deletion strains, locus YLR342W, strain FKS1 (second series), stronger effect = lower value 0.705 | S. cerevisiae deletion strains, locus YLR418C, strain cdc73, stronger effect = lower value 0.66 | S. cerevisiae deletion strains, locus YML032C, strain rad52, stronger effect = lower value 0.889 | S. cerevisiae deletion strains, locus YML120C, strain ndi1, stronger effect = lower value 0.869 | S. cerevisiae deletion strains, locus YMR205C, strain PFK2, stronger effect = lower value 0.842 | S. cerevisiae deletion strains, locus YMR263W, strain SAP30, stronger effect = lower value 0.869 | S. cerevisiae deletion strains, locus YNL071W, strain lat1, stronger effect = lower value 0.727 | S. cerevisiae deletion strains, locus YNL153C, strain GIM3, stronger effect = lower value 0.847 | S. cerevisiae deletion strains, locus YNL183C, strain NPR1, stronger effect = lower value 0.802 | S. cerevisiae deletion strains, locus YNL233W, strain BNI4, stronger effect = lower value 0.804 | S. cerevisiae deletion strains, locus YNL307C, strain MCK1, stronger effect = lower value 0.668 | S. cerevisiae deletion strains, locus YOL006C, strain TOP1, stronger effect = lower value 0.394 | S. cerevisiae deletion strains, locus YOR083W, strain WHI5, stronger effect = lower value 0.865 | S. cerevisiae deletion strains, locus YOR184W, strain ser1, stronger effect = lower value 0.799 | S. cerevisiae deletion strains, locus YOR270C, strain vph1, stronger effect = lower value 0.675 | S. cerevisiae deletion strains, locus YOR290C, strain snf2, stronger effect = lower value 0.822 | S. cerevisiae deletion strains, locus YPL051W, strain arl3, stronger effect = lower value 0.887 | S. cerevisiae deletion strains, locus YPL055C, strain LGE1, stronger effect = lower value 0.754 | S. cerevisiae deletion strains, locus YPL078C, strain atp4, stronger effect = lower value 0.888 | S. cerevisiae deletion strains, locus YPR163C, strain tif3, stronger effect = lower value 0.797 | S. cerevisiae deletion strains, locus YPR167C, strain met16, stronger effect = lower value 0.889 | S. cerevisiae deletion strains, strain wtn01, stronger effect = lower value 0.887 | S. cerevisiae strains, strain wild type, stronger effect = lower value 0.89
inactive: S. cerevisiae deletion strains, locus YKL068W, stronger effect = lower value 0.97 | S. cerevisiae deletion strains, locus YKL085W, strain MDH1 (second series), stronger effect = lower value 0.982 | S. cerevisiae deletion strains, locus YKL085W, strain MDH1, stronger effect = lower value 0.982 | S. cerevisiae deletion strains, locus YKL160W, strain elf1, stronger effect = lower value 0.908 | S. cerevisiae deletion strains, locus YKL190W, strain CNB1, stronger effect = lower value 0.948 | S. cerevisiae deletion strains, locus YKR026C, strain gcn3, stronger effect = lower value 0.931 | S. cerevisiae deletion strains, locus YKR091W, strain srl3, stronger effect = lower value 0.968 | S. cerevisiae deletion strains, locus YLL001W, strain dnm1, stronger effect = lower value 0.938 | S. cerevisiae deletion strains, locus YLL026W, stronger effect = lower value 0.932 | S. cerevisiae deletion strains, locus YLL041C, strain sdh2, stronger effect = lower value 0.958 | S. cerevisiae deletion strains, locus YLR027C, strain aat2, stronger effect = lower value 0.93 | S. cerevisiae deletion strains, locus YLR039C, strain RIC1, stronger effect = lower value 0.811 | S. cerevisiae deletion strains, locus YLR058C, strain SHM2, stronger effect = lower value 0.901 | S. cerevisiae deletion strains, locus YLR102C, strain apc9, stronger effect = lower value 0.951 | S. cerevisiae deletion strains, locus YLR262C, strain YPT6 (second series), stronger effect = lower value 0.912 | S. cerevisiae deletion strains, locus YLR262C, strain YPT6, stronger effect = lower value 0.872 | S. cerevisiae deletion strains, locus YLR342W, strain FKS1, stronger effect = lower value 0.936 | S. cerevisiae deletion strains, locus YLR357W, strain rsc2, stronger effect = lower value 0.902 | S. cerevisiae deletion strains, locus YLR370C, strain arc18, stronger effect = lower value 0.947 | S. cerevisiae deletion strains, locus YLR371W, strain rom2, stronger effect = lower value 0.938 | S. cerevisiae deletion strains, locus YLR384C, strain iki3, stronger effect = lower value 0.952 | S. cerevisiae deletion strains, locus YML016C, strain PPZ1, stronger effect = lower value 0.959 | S. cerevisiae deletion strains, locus YML124C, strain tub3, stronger effect = lower value 0.952 | S. cerevisiae deletion strains, locus YMR058W, strain fet3, stronger effect = lower value 0.932 | S. cerevisiae deletion strains, locus YMR078C, strain ctf18, stronger effect = lower value 0.93 | S. cerevisiae deletion strains, locus YMR125W, strain sto1, stronger effect = lower value 0.967 | S. cerevisiae deletion strains, locus YMR129W, stronger effect = lower value 0.956 | S. cerevisiae deletion strains, locus YMR223W, strain ubp8, stronger effect = lower value 0.92 | S. cerevisiae deletion strains, locus YMR231W, strain pep5, stronger effect = lower value 0.993 | S. cerevisiae deletion strains, locus YMR307W, strain GAS1, stronger effect = lower value 0.649 | S. cerevisiae deletion strains, locus YNL067W, strain RPL9B, stronger effect = lower value 0.87 | S. cerevisiae deletion strains, locus YNL128W, strain TEP1, stronger effect = lower value 0.9 | S. cerevisiae deletion strains, locus YNL209W, strain ssb2, stronger effect = lower value 0.965 | S. cerevisiae deletion strains, locus YNL248C, strain rpa49, stronger effect = lower value 0.921 | S. cerevisiae deletion strains, locus YNL250W, strain rad50, stronger effect = lower value 0.939 | S. cerevisiae deletion strains, locus YNL271C, strain bni1, stronger effect = lower value 0.937 | S. cerevisiae deletion strains, locus YNL298W, strain CLA4, stronger effect = lower value 0.934 | S. cerevisiae deletion strains, locus YNL322C, strain KRE1 (second series), stronger effect = lower value 0.969 | S. cerevisiae deletion strains, locus YNR049C, strain mso1, stronger effect = lower value 0.97 | S. cerevisiae deletion strains, locus YNR052C, strain pop2, stronger effect = lower value 0.944 | S. cerevisiae deletion strains, locus YOL012C, strain htz1 0.489 | S. cerevisiae deletion strains, locus YOL147C, strain pex11, stronger effect = lower value 0.94 | S. cerevisiae deletion strains, locus YOR001W, strain rrp6, stronger effect = lower value 0.917 | S. cerevisiae deletion strains, locus YOR061W, strain CKA2, stronger effect = lower value 0.955 | S. cerevisiae deletion strains, locus YOR069W, strain VPS5, stronger effect = lower value 0.979 | S. cerevisiae deletion strains, locus YOR070C, strain gyp1, stronger effect = lower value 0.934 | S. cerevisiae deletion strains, locus YOR080W, strain dia2, stronger effect = lower value 0.957 | S. cerevisiae deletion strains, locus YOR106W, strain vam3, stronger effect = lower value 0.887 | S. cerevisiae deletion strains, locus YOR136W, strain idh2, stronger effect = lower value 0.954 | S. cerevisiae deletion strains, locus YOR144C, strain elg1, stronger effect = lower value 0.938 | S. cerevisiae deletion strains, locus YOR231W, strain MKK1, stronger effect = lower value 0.881 | S. cerevisiae deletion strains, locus YOR265W, strain rbl2, stronger effect = lower value 0.952 | S. cerevisiae deletion strains, locus YOR316C, strain cot1, stronger effect = lower value 0.939 | S. cerevisiae deletion strains, locus YPL106C, strain sse1, stronger effect = lower value 0.856 | S. cerevisiae deletion strains, locus YPL240C, strain hsp82, stronger effect = lower value 0.951 | S. cerevisiae deletion strains, locus YPL241C, strain CIN2, stronger effect = lower value 0.985 | S. cerevisiae deletion strains, locus YPL256C, strain CLN2, stronger effect = lower value 0.882 | S. cerevisiae deletion strains, locus YPR119W, strain clb2, stronger effect = lower value 0.969 | S. cerevisiae deletion strains, locus YPR141C, strain kar3, stronger effect = lower value 0.975
